# Experimental data reported in the supplement of paper PMC10849652.
# About 7,900 targets were measured; listed, in parts, are those with a hit and a random draw of the rest. About 0.6% of all pairs of compound and target were hits. Values without a mark were called inactive.
# Legend:
# Test in all cases: log2 fold change, soluble protein after heating vs DMSO (PISA); higher = thermal stabilisation; K562 cells, 10 uM, 30 min; active = over 0.2 and 3.5 SD of the protein, either way, in both replicates (recomputed)
# [1] = compound: COC1=CC=C(C=C1)CN2C=CC3=C2C=C(C=C3)C(=O)NO
# Outline: (§1)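 K562 cells at 2×10^6 cells/mL were treated for 30 min with 10 μM compound, and aliquots were heated for 3 min over 48°C-58°C before pooling. Extraction used PBS with 0.5% NP-40 at 4°C, and soluble protein was the supernatant after 21,000xg for 90 min, measured by TMTpro 16plex LC-MS/MS with channel sums equalised. Thermal stability values, relative to control samples and from duplicates, are log2 fold changes.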
# filanesib = compound: CON(C)C(=O)N1N=C(c2cc(F)ccc2F)S[C@@]1(CCCN)c1ccccc1 [filanesib]
# Outline: as §1
# zotarolimus = compound: CO[C@H]1C[C@@H]2CC[C@@H](C)[C@@](O)(O2)C(=O)C(=O)N2CCCC[C@H]2C(=O)O[C@H]([C@H](C)C[C@@H]2CC[C@H](n3cnnn3)[C@H](OC)C2)CC(=O)[C@H](C)/C=C(\C)[C@@H](O)[C@@H](OC)C(=O)[C@H](C)C[C@H](C)/C=C/C=C/C=C/1C [zotarolimus]
# Outline: as §1
# idasanutlin = compound: COc1cc(C(=O)O)ccc1NC(=O)[C@@H]1N[C@@H](CC(C)(C)C)[C@](C#N)(c2ccc(Cl)cc2F)[C@H]1c1cccc(Cl)c1F [idasanutlin]
# Outline: as §1
# alisertib = compound: COc1cc(Nc2ncc3c(n2)-c2ccc(Cl)cc2C(c2c(F)cccc2OC)=NC3)ccc1C(=O)O [alisertib]
# Outline: as §1
# [2] = compound: COc1cc2nc(-c3cc(F)ccc3O)nc(N[C@@H]3CNC[C@H]3C(C)(C)O)c2cc1OC
# Outline: as §1
# gefitinib = compound: COc1cc2ncnc(Nc3ccc(F)c(Cl)c3)c2cc1OCCCN1CCOCC1 [gefitinib]
# Outline: as §1
# [3] = compound: COc1cccc2cc(-c3nc([C@H]4CC[C@H](C(=O)O)CC4)n4ncnc(N)c34)[nH]c12
# Outline: as §1
# lapatinib = compound: CS(=O)(=O)CCNCc1ccc(-c2ccc3ncnc(Nc4ccc(OCc5cccc(F)c5)c(Cl)c4)c3c2)o1 [lapatinib]
# Outline: as §1
# pictilisib = compound: CS(=O)(=O)N1CCN(Cc2cc3nc(-c4cccc5[nH]ncc45)nc(N4CCOCC4)c3s2)CC1 [pictilisib]
# Outline: as §1
# [4] = compound: CS(=O)(=O)c1ccc(-c2cnc(N)c(C(=O)Nc3ccccc3)n2)cc1
# Outline: as §1
# crizotinib = compound: C[C@@H](Oc1cc(-c2cnn(C3CCNCC3)c2)cnc1N)c1c(Cl)ccc(F)c1Cl [crizotinib]
# Outline: as §1
# [5] = compound: C[C@@H]1COCCN1C2=NC(=NC(=C2)C3(CC3)S(=O)(=O)C)C4=C5C=CNC5=CC=C4
# Outline: as §1
# [6] = compound: C[C@H](C1=CC=C(C=C1)C(=O)NC2=C3C=CNC3=NC=C2)N
# Outline: as §1
# duvelisib = compound: C[C@H](Nc1ncnc2nc[nH]c12)c1cc2cccc(Cl)c2c(=O)n1-c1ccccc1 [duvelisib]
# Outline: as §1
# gandotinib = compound: Cc1cc(Nc2cc(CN3CCOCC3)c3nc(C)c(Cc4ccc(Cl)cc4F)n3n2)n[nH]1 [gandotinib]
# Outline: as §1
# tozasertib = compound: Cc1cc(Nc2cc(N3CCN(C)CC3)nc(Sc3ccc(NC(=O)C4CC4)cc3)n2)n[nH]1 [tozasertib]
# Outline: as §1
# [7] = compound: Cc1cc(SCc2sc(-c3ccc(C(F)(F)F)cc3)nc2C)ccc1OCC(=O)O
# Outline: as §1
# doramapimod = compound: Cc1ccc(-n2nc(C(C)(C)C)cc2NC(=O)Nc2ccc(OCCN3CCOCC3)c3ccccc23)cc1 [doramapimod]
# Outline: as §1
# ispinesib = compound: Cc1ccc(C(=O)N(CCCN)[C@@H](c2nc3cc(Cl)ccc3c(=O)n2Cc2ccccc2)C(C)C)cc1 [ispinesib]
# Outline: as §1
# Sequence of UniProt Q12996 (Q12996 whole entry, looked up): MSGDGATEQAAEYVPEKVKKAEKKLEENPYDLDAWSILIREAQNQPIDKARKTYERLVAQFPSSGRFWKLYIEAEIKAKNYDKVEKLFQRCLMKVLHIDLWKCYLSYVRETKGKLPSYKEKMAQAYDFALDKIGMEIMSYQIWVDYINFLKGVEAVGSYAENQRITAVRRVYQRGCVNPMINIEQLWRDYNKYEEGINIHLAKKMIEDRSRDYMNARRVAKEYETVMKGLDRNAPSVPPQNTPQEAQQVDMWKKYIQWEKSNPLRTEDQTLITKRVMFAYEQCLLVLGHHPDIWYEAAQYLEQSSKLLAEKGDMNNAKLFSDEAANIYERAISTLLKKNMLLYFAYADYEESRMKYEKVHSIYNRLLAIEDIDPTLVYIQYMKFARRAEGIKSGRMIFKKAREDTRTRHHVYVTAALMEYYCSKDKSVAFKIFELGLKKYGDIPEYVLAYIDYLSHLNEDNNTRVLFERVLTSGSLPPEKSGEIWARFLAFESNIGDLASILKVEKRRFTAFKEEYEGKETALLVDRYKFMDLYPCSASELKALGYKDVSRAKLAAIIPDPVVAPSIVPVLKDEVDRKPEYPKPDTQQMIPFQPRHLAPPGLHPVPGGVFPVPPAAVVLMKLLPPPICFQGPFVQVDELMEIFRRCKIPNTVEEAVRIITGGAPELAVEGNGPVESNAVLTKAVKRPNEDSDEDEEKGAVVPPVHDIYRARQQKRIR
# Sequence of UniProt Q5T5Y3 (Q5T5Y3 whole entry, looked up): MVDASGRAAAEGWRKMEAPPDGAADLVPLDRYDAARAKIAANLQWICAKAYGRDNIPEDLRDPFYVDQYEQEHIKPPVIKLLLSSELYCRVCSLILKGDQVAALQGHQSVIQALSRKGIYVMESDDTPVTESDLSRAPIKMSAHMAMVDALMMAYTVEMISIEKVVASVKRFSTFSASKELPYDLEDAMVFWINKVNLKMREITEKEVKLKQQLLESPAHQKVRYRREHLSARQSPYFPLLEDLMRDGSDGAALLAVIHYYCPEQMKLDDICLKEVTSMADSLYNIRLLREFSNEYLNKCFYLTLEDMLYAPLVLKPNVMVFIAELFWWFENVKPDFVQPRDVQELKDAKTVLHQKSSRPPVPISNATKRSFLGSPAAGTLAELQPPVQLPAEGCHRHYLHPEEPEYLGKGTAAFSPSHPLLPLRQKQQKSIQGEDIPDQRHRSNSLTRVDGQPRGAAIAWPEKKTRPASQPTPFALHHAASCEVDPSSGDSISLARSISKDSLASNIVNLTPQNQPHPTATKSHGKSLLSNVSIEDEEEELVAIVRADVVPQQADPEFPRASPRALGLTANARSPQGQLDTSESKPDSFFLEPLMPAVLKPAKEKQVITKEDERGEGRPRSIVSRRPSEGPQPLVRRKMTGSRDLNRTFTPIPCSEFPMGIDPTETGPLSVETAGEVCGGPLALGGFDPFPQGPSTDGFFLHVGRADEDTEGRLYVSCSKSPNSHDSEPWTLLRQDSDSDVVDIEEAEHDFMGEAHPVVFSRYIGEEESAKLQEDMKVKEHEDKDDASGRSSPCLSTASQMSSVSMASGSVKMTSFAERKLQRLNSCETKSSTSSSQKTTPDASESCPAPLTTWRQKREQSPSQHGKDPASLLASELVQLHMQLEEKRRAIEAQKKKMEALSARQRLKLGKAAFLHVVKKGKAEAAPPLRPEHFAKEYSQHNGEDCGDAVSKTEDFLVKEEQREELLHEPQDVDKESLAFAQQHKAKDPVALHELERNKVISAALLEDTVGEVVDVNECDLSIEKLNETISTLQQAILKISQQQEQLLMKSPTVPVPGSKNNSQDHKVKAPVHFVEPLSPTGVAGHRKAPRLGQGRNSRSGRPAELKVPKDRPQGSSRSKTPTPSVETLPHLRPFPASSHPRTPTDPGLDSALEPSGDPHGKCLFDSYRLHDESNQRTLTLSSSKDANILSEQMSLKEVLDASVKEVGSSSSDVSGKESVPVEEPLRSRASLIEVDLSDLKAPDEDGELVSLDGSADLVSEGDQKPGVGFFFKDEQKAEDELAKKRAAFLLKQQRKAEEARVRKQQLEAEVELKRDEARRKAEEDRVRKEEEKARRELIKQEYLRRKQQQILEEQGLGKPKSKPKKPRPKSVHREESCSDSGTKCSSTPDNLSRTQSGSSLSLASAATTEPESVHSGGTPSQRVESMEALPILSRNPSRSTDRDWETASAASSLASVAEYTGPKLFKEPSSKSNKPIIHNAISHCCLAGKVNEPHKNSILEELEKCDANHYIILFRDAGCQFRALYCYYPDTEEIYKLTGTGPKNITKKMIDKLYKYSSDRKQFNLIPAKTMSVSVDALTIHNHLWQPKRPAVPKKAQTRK
# Sequence of UniProt Q9NZN8 (Q9NZN8 whole entry, looked up): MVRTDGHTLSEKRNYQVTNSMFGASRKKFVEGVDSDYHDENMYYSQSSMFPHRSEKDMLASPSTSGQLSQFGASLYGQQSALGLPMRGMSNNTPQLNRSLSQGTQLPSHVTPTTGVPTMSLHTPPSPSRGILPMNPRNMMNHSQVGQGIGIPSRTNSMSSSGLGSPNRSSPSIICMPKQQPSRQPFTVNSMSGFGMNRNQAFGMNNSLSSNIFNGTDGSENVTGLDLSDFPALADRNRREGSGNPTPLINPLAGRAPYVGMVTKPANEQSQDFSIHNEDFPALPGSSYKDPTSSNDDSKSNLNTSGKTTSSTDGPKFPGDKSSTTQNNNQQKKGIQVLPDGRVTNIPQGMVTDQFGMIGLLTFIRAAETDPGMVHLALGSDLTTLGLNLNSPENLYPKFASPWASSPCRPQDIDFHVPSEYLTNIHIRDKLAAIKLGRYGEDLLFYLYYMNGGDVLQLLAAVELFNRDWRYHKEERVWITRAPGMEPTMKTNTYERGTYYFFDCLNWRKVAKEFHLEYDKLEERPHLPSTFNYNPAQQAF
# Sequence of UniProt Q7L3B6 (Q7L3B6 whole entry, looked up): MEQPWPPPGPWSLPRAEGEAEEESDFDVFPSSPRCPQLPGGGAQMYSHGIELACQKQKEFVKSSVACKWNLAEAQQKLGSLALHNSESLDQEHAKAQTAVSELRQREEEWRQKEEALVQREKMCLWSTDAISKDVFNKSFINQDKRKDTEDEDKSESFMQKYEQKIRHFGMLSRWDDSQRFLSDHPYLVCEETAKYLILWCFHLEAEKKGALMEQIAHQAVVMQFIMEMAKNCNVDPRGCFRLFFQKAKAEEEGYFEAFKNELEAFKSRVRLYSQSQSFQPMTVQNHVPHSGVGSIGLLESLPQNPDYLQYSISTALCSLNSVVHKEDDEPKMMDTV
# Sequence of UniProt Q00587 (Q00587 whole entry, looked up): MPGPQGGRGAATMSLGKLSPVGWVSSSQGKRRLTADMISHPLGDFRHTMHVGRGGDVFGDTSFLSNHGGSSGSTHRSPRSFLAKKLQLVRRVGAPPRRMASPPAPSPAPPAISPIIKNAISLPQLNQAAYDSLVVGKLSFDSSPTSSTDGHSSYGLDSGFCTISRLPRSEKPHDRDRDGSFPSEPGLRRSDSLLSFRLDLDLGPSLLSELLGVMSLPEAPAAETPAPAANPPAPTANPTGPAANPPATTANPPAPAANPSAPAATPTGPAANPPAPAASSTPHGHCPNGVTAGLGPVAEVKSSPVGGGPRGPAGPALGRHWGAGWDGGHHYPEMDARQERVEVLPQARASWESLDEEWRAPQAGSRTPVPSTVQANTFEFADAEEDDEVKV
# Sequence of UniProt Q9P031 (Q9P031 whole entry, looked up): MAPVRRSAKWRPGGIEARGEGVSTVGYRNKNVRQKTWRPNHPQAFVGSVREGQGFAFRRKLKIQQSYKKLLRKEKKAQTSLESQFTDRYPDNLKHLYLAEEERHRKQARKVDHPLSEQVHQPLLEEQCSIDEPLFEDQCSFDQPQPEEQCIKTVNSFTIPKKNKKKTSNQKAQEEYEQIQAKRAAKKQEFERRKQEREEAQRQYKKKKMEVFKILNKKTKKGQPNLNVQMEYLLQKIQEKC
# Sequence of UniProt P33240 (P33240 whole entry, looked up): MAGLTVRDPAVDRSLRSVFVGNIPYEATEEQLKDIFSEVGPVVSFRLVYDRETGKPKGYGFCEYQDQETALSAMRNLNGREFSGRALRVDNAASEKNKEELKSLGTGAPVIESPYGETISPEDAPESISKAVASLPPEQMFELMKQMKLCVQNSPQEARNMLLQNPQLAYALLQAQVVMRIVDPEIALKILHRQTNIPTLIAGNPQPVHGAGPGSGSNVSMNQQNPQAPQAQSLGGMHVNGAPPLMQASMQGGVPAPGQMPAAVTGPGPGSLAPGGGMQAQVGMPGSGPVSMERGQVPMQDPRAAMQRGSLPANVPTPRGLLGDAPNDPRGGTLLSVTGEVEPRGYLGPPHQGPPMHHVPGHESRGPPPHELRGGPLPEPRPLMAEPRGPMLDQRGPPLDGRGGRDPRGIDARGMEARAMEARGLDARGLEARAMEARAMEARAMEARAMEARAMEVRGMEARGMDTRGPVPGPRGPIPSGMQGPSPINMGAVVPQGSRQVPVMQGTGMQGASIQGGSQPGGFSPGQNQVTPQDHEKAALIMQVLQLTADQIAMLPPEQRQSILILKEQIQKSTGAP
# Sequence of UniProt O75390 (O75390 whole entry, looked up): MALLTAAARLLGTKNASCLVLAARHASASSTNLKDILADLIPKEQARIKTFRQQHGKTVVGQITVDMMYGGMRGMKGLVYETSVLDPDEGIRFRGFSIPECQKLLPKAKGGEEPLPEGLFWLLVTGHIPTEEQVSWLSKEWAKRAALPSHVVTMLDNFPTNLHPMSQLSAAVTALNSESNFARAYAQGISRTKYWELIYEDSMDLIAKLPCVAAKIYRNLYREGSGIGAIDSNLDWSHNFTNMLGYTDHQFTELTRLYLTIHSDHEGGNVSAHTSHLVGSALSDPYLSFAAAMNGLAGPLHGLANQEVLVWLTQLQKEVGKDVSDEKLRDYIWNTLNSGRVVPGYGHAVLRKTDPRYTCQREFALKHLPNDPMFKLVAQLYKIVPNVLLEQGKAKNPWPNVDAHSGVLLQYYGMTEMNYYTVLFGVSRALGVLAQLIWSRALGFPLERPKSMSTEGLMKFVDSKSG
Target,log2 fold change [1],log2 fold change (filanesib),log2 fold change (zotarolimus),log2 fold change (idasanutlin),log2 fold change (alisertib),log2 fold change [2],log2 fold change (gefitinib),log2 fold change [3],log2 fold change (lapatinib),log2 fold change (pictilisib),log2 fold change [4],log2 fold change (crizotinib),log2 fold change [5],log2 fold change [6],log2 fold change (duvelisib),log2 fold change (gandotinib),log2 fold change (tozasertib),log2 fold change [7],log2 fold change (doramapimod),log2 fold change (ispinesib)
CCDC59 (UniProt Q9P031),0.024,0.301,-0.008,0.225,-0.124,-0.013,-0.066,-0.054,-0.034,-0.234,0.09,-0.084,0,0.389,-0.157,0.186,0.01,0.006,0.164,-0.136
CNOT2 (UniProt Q9NZN8),-0.006,0.006,0.014,0.005,-0.01,0.021,0.017,-0.021,0.048,0.04,0.028,-0.019,0.038,0.046,-0.021,-0.045,-0.006,0.077,-0.012,-0.02
CSTF2 (UniProt P33240),-0.052,0.005,-0.009,0.013,-0.016,-0.005,-0.07,0.023,0.021,0.069,0.016,0.075,0.14,-0.042,0.029,0.048,0.033,-0.011,0.028,0.068
CDC37L1 (UniProt Q7L3B6),-0.027,0.047,-0.057,-0.031,-0.009,-0.106,0.029,-0.037,0.034,-0.051,0.007,0.036,0.148,-0.013,-0.039,-0.091,-0.093,0.117,-0.036,0.005
CDC42EP1 (UniProt Q00587),-0.139,-0.07,0.014,0,0,-0.492 (active),0.087,-0.057,-0.015,-0.143,-0.006,-0.566 (active),0.019,-0.041,-0.061,-0.524 (active),-0.192,0.073,0.076,-0.327
CAMSAP1 isoform 3 (UniProt Q5T5Y3),0.011,-0.015,0.045,0.091,0.039,0.169,-0.034,0.056,0.095,0.118,0.05,-0.11,0.073,0.041,-0.019,-0.039,-0.04,0.02,0.008,-0.124
CSTF3 (UniProt Q12996),-0.008,-0.041,-0.033,-0.087,-0.056,0.176,-0.005,0.022,-0.012,0.066,0.004,-0.07,0.025,0.019,0.061,0,-0.021,-0.031,-0.022,0.082
CS (UniProt O75390),0.012,-0.172,0.011,-0.033,-0.013,-0.139,0.041,0.059,-0.027,0.099,0.044,-0.122,0.072,-0.034,0.059,-0.037,0.027,0.061,0.017,-0.157
